Rows were chosen to be rich in hits. Some 1.1% of all compounds tested hit in one or more screens of this group.
SNCA expr inhib: reduces expression of the alpha-synuclein gene | Potency, µM (series often up to 57.2 µM), for inactives: at the top dose activity change, negative = inhibition, actives largely listed as inhibitors | 140,000 tested, 0.17% active | HEK-293 SNCA-luciferase knock-in, luminescence, 24 h;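 note: potency is the fitted concentration of half-maximal effect; plate controls were DMSO cells for no effect and cell-free wells for full effect; nearly all actives have a fitted effect of over 45% in size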
GPT2 inh: inhibitors of human GPT2 alanine aminotransferase. Recombinant GPT2, coupled pyruvate oxidase/HRP Amplex Red fluorescence. Potency, µM (titrated, usually from 57.7 µM), for inactives: top-dose activity change, negative = inhibition, usual class: inhibitors. 100,000 tested, 0.25% active; note: potency is the fitted concentration of half-maximal effect; nearly all actives have a fitted effect of over 60% in size
Target sequence (Q8TD30 whole entry, looked up): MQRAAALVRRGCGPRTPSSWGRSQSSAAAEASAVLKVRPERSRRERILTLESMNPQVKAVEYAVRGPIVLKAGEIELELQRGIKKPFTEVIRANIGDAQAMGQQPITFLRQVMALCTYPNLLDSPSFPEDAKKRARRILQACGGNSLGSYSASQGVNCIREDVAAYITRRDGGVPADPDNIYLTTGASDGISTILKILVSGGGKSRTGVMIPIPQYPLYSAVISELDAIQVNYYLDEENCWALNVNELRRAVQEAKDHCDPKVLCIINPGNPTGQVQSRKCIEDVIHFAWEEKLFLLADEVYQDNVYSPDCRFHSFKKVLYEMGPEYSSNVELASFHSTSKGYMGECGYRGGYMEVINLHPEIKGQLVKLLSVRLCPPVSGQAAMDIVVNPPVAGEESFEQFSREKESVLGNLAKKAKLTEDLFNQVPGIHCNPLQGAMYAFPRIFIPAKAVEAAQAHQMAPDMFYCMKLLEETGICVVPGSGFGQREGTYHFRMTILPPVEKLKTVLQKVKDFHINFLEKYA
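Inhibition is scored from Amplex Red fluorescence generated when pyruvate oxidase and HRP act on pyruvate released by GPT2. Reactions contain 10ng/uL enzyme, 250uM a-KG and 2mM L-alanine and run 30 min at room temperature.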
IP6K1 inh: IP6K1 kinase inhibition; Q92551; IP6K1 kinase, ADP-Glo luminescence, 2 h; hits give low values; activity change, % (series mostly up to about 58 µM); 140,000 tested, 0.81% active; AID 1645851; in the data active = activity change below about -25%
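ADP-Glo luminescence measures ADP made by human IP6K1 during a 2 h RT reaction with ATP/IP6 (mix at 1.3 mM/130 uM); top library doses 57.5 and 19.1 uM final.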
SNCA viab count: reduces viability of HEK-293 SNCA reporter cells | HEK-293-SNCA-luc viability, GF-AFC fluorescence, 24 h | Potency, µM (top dose mostly 57.1 µM), for inactives: at the highest dose activity change, negative = cytotoxicity, usual class: cytotoxic | 150,000 tested, 0.12% active | AID 1671193;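 note: potency is the fitted concentration of half-maximal effect; 0% = DMSO-treated cells and -100% = medium-only wells without cells; nearly all actives have a fitted effect of over 30% in size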
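Cytotoxicity counterscreen: after 24 h compound treatment of genome-edited SNCA-luciferase HEK-293 cells, live-cell protease substrate GF-AFC read by fluorescence after 30 min; activity scaled between DMSO (0%) and medium-only (-100%), curves Hill-fitted.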
IP6K1 inh cnf: confirmation of human IP6K1 inhibitors; Potency, µM (highest dose often 49 µM), inactives show at the top dose activity change, negative = inhibition, actives largely listed as inhibitors; shares compounds with IP6K1 inh; AID 1645852; 1,200 tested, 13% active; recombinant IP6K1 kinase, ADP-Glo luminescence, 2 h; note: potency is the fitted concentration of half-maximal effect; nearly all actives have a fitted effect of over 65% in size
Active calls of the source: *; [ ] = remark or other dose. Unless noted, calls come from the whole dose curve; as a rule, active = well fitted curve in the direction sought with a large enough effect; inconclusive = small, poorly fitted or top-dose-only effect, or another doubt; inactive = no such curve, though single readings can be large; an effect the other way counts as inactive or inconclusive. Unless noted, % is set by controls: 0 for no effect and ±100 for the full control effect.

What do the screens show for `O=C(CNC(=O)c1cccc(-c2ccc(C(F)(F)F)cc2)c1)NCc1ccccc1F`?
SNCA expr inhib: -14%; GPT2 inh: inactive; IP6K1 inh: -2; SNCA viab count: -1%[12.5 µM]

Results for Cc1ccsc1/C=C/C1=NCCCN1C ?
SNCA expr inhib: -10%[25.6 µM]; GPT2 inh: inconclusive; IP6K1 inh: -33*; SNCA viab count: -3%[23.9 µM]; IP6K1 inh cnf: -1%

Results for COc1cccc(-c2ccc(CN3CCCC(N[S+](=O)([O-])c4ccccc4)C3)cc2)c1 (stereo not given) ?
SNCA expr inhib: -3%; GPT2 inh: -10%; IP6K1 inh: -15; SNCA viab count: 5%

Results for O=C(c1ccc(F)c(Cl)c1)N1CCC(n2cc(-c3nc(-c4ccccc4)no3)nn2)CC1 ?
SNCA expr inhib: 45%; GPT2 inh: 2%; IP6K1 inh: 0; SNCA viab count: -4%

How did CCc1ccc(-n2c(=O)c3c4c(sc3n(Cc3ccc(C)cc3)c2=O)CCC4)cc1 do in these assays?
SNCA expr inhib: 7%; IP6K1 inh: 4; SNCA viab count: -3%

How did CCc1ccccc1N1CC(c2nc3ccccc3n2CCCCOc2ccccc2OC)CC1=O (stereo not given) do in these assays?
SNCA expr inhib: 22%; IP6K1 inh: -13; SNCA viab count: 2%

Results for O=C(NC[C@H]1O[C@@H](CO)[C@@H](O)[C@H]1N1CCN(c2ccccc2)CC1)c1cccs1 ?
SNCA expr inhib: 7%[87.6 µM]; GPT2 inh: -6%[88.5 µM]; IP6K1 inh: 2; SNCA viab count: 7%[87.6 µM]

How did COc1ccc(N2CCN(CC(O)COc3ccc(C)cc3C)CC2)cc1 (stereo not given) do in these assays?
SNCA expr inhib: -7%; IP6K1 inh: 7; SNCA viab count: -1%

Results for Cn1ncc2c(C(=O)N3CCN(c4ncccn4)CC3)cc(-c3ccccc3F)nc21 ?
IP6K1 inh: 2

What do the screens show for `O=C(NCc1cccnc1)C1CCN(C(=O)c2ccc(-c3cccs3)cc2)CC1`?
IP6K1 inh: -4

How did Cc1nc(-c2ccc(OCC(C)C)c(C#N)c2)sc1C(=O)O do in these assays?
SNCA expr inhib: 46%[25.6 µM]; GPT2 inh: inactive; IP6K1 inh: -49*; SNCA viab count: 6%[23.9 µM]; IP6K1 inh cnf: 6.5µM*

How did O=C(c1cc(Cl)ccc1F)N1CCN(C(=O)c2nnn3c2COC(c2ccccc2)C3)CC1 (stereo not given) do in these assays?
SNCA expr inhib: 3%; GPT2 inh: 3%; IP6K1 inh: -32*; SNCA viab count: -10%; IP6K1 inh cnf: -9%

Results for O=C(NC1CCN(c2ccnc3ccnn23)C1)c1ccc(Cl)cc1 (stereo not given) ?
SNCA expr inhib: -2%; GPT2 inh: inactive; IP6K1 inh: 11; SNCA viab count: -17%

Results for O=C(O)c1ccc(Nc2ncc3c(n2)-c2ccc(Cl)cc2C(c2c(F)cccc2F)=NC3)cc1 ?
SNCA expr inhib: 119%; GPT2 inh: -16%; IP6K1 inh: -49*; SNCA viab count: -15%; IP6K1 inh cnf: 10µM*

What do the screens show for `CCc1nn(CC(=O)N2CCN(c3cccc(C)c3C)CC2)c(=O)c2cc3sccc3n12`?
SNCA expr inhib: -6%; IP6K1 inh: -29*; SNCA viab count: 14%; IP6K1 inh cnf: -15%

How did COC(=O)c1c(SCC(=O)Nc2cc(C)cc(C)c2)[nH]c2ccccc2c1=O do in these assays?
SNCA expr inhib: -21%; IP6K1 inh: -47*; SNCA viab count: -11%; IP6K1 inh cnf: inconclusive

What do the screens show for `COc1ccc(-c2cc3nc(N)cc(=O)n3[nH]2)cc1`?
SNCA expr inhib: 84%; IP6K1 inh: -48*; SNCA viab count: -4%; IP6K1 inh cnf: inconclusive

Results for CC(c1nccs1)N(C)C(=O)c1csc2nc(-c3ccccc3Cl)cn12 (stereo not given) ?
SNCA expr inhib: -26%; GPT2 inh: 2%; IP6K1 inh: 5; SNCA viab count: inconclusive

Results for Cn1nc(-c2ccc(C(F)(F)F)cc2)nc2c(=O)n(C)c(=O)nc1-2 ?
GPT2 inh: inconclusive; IP6K1 inh: -41*; SNCA viab count: inconclusive; IP6K1 inh cnf: inconclusive

Results for Cc1cccc(-c2nc3c4ccccc4nc(NCc4ccccc4Cl)n3n2)c1 ?
SNCA expr inhib: 90%; IP6K1 inh: -27*; SNCA viab count: 4%; IP6K1 inh cnf: -26%

Results for COCc1cc(C)nc2sc3c(c12)NC(c1ccccc1C(=O)O)N(c1ccc(OC)cc1)C3=O (stereo not given) ?
SNCA expr inhib: 82%; IP6K1 inh: -31*; SNCA viab count: 18%; IP6K1 inh cnf: -2%

Results for COc1ccccc1C(=O)NC1CCN(Cc2cccc(-c3ccccc3OC)c2)CC1 ?
SNCA expr inhib: -30%; GPT2 inh: inactive; IP6K1 inh: 2; SNCA viab count: -19%

What do the screens show for `NCC(O)(CS(=O)(=O)O)c1ccc(Cl)cc1` (stereo not given)?
SNCA expr inhib: 0%; GPT2 inh: -3%; SNCA viab count: 4%

Results for N#C/C(=C\c1cc(Br)c(O)c(Br)c1)c1nc2ccccc2c(=O)[nH]1 ?
SNCA expr inhib: -27%; IP6K1 inh: -29*; SNCA viab count: -3%; IP6K1 inh cnf: 1.8µM*

Results for O=C(O)C(Cc1cc(I)c(O)c(I)c1)c1ccccc1 (stereo not given) ?
SNCA expr inhib: 8%[25.6 µM]; GPT2 inh: -16%; IP6K1 inh: 26; SNCA viab count: -28%[23.9 µM]

How did Cc1ccc(C(CC(=O)Nc2ccc(F)cc2)c2c[nH]c3ccccc23)cc1 (stereo not given) do in these assays?
SNCA expr inhib: -17%; GPT2 inh: inactive; IP6K1 inh: -11; SNCA viab count: 7%

What do the screens show for `COc1ccc(CN2CCNc3cc(-c4ccccc4)ncc3C2)cc1`?
SNCA expr inhib: inconclusive; GPT2 inh: -9%[88.5 µM]; IP6K1 inh: -19; SNCA viab count: -25%[87.6 µM]

Results for Cc1cccc(Cc2c(C)nc3nc(SCC(=O)NCc4ccc(F)cc4)nn3c2C)c1 ?
SNCA expr inhib: -13%; IP6K1 inh: -37*; SNCA viab count: -9%; IP6K1 inh cnf: inconclusive

Results for COc1ccc(CNC(=O)C(=O)Nc2ccccc2OC)cc1 ?
SNCA expr inhib: 35%; IP6K1 inh: -6; SNCA viab count: -11%

Results for CC(C)C[C@H](C(=O)O)c1cc(-c2ccc(C(F)(F)F)cc2)cc(-c2ccc(C(F)(F)F)cc2)c1 ?
GPT2 inh: 1%; IP6K1 inh: -30*; SNCA viab count: -34%; IP6K1 inh cnf: inconclusive

What do the screens show for `O=C(Cc1ccc(-c2ccccc2)cc1)NCCS(=O)(=O)N1CCN(c2ccccc2)CC1`?
SNCA expr inhib: -15%; IP6K1 inh: -23; SNCA viab count: 10%

How did O=C(Nc1ccc(Cl)cc1)c1cc(-c2ccc[nH]2)n[nH]1 do in these assays?
SNCA expr inhib: 49%; GPT2 inh: inactive; IP6K1 inh: 16; SNCA viab count: 0%; IP6K1 inh cnf: 0%
